In PubChem BioAssay (EPA / NIEHS):
The source made the active and inactive calls. Rule for the calls: active = hit-call score of the fitted dose curve at least 0.9, where 1 is the maximum; inactive = score below 0.9.

Columns and labels:
Conditions in all cases: mRNA level, 48 h; actives raise or lower the signal
[1] = read-out: Tumor necrosis factor receptor superfamily member 6 (Homo sapiens) (UniProt P25445); assay: LTEA_HepaRG_FAS: Life Technologies and Expression Analysis (LTEA) Assay for Fas cell surface death receptor (FAS) using HepaRG (AID 2283447)
Method in brief: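 FAS transcript level was measured by TaqMan qRT-PCR against three housekeeping genes after 48 h chemical exposure. Cells were HepaRG, 0.5% DMSO vehicle, with a top concentration of 100 uM and half-log dilutions over eight points, in duplicate.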

[2] = read-out: Fatty acid synthase (Homo sapiens) (UniProt P49327); assay: LTEA_HepaRG_FASN: Life Technologies and Expression Analysis (LTEA) Assay for Fatty Acid Synthase (FASN) using HepaRG (AID 2283448)
Method in brief: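 Cells were plated, cultured 48 h, switched to serum-free induction medium, then dosed in duplicate (max 100 uM, half-log dilutions, 0.5% DMSO) for 48 h. RNA was then isolated and FASN quantified by qRT-PCR.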

[3] = read-out: Cyclin D2 (CCND2), CCND2 (gene 894); assay: LTEA_HepaRG_CCND2: Life Technologies and Expression Analysis (LTEA) Assay for Cyclin D2 (CCND2) using HepaRG (AID 2283449)
Method in brief: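 CCND2 transcript levels, quantified by qRT-PCR and normalised to three housekeeping genes, were fitted bidirectionally against 0.5% DMSO. HepaRG cultures were dosed 48 h in duplicate with an 8-point half-log series up to 100 uM.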

[4] = read-out: Cyclin Dependent Kinase Inhibitor 1A (CDKN1A), CDKN1A (gene 1026); assay: LTEA_HepaRG_CDKN1A: Life Technologies and Expression Analysis (LTEA) Assay for Cyclin Dependent Kinase Inhibitor 1A (CDKN1A) using HepaRG (AID 2283450)
Method in brief: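 Differentiated human HepaRG cells, pre-cultured 48 h, were exposed in duplicate for 48 h in serum-free induction medium to eight half-log concentrations up to 100 uM (0.5% DMSO). CDKN1A mRNA was measured by qRT-PCR, normalized to ACTB/GAPDH/POLR2A, bidirectionally fitted versus DMSO.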

[5] = read-out: Cyclin D1 (CCND1), CCND1 (gene 595); assay: LTEA_HepaRG_CCND1: Life Technologies and Expression Analysis (LTEA) Assay for Cyclin D1 (CCND1) using HepaRG (AID 2283451)
Method in brief: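 Differentiated human HepaRG cells in serum-free induction medium were exposed 48 h to eight half-log concentrations up to 100 uM in 0.5% DMSO; mRNA quantified by TaqMan qRT-PCR, normalized to ACTB, GAPDH, POLR2A, fitted bidirectionally versus DMSO.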

[6] = read-out: catalase (CAT), CAT (gene 847); assay: LTEA_HepaRG_CAT: Life Technologies and Expression Analysis (LTEA) Assay for catalase (CAT) using HepaRG (AID 2283452)
Method in brief: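 Expression of CAT was quantified by TaqMan qRT-PCR with ACTB/GAPDH/POLR2A normalization after 48 h chemical exposure of HepaRG. Eight-point half-log series, top 100 uM, in 0.5% DMSO; gain or loss fitted against vehicle.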

[7] = read-out: flavin-containing dimethylaniline monooxygenases 3 (FMO3), FMO3 (gene 2328); assay: LTEA_HepaRG_FMO3: Life Technologies and Expression Analysis (LTEA) Assay for flavin-containing dimethylaniline monooxygenases 3 (FMO3) using HepaRG (AID 2283453)
Method in brief: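 FMO3 transcript quantified by TaqMan qRT-PCR against three housekeeping genes after 48 h chemical exposure of HepaRG cells. Eight-point half-log series, top 100 uM, 0.5% DMSO vehicle; phenobarbital 1mM induction control; up- or down-regulation fitted.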

[8] = read-out: Cytochrome P450 (CYP1A1), CYP1A1 (gene 1543); assay: LTEA_HepaRG_CYP1A1: Life Technologies and Expression Analysis (LTEA) Assay for Cytochrome P450 (CYP1A1) using HepaRG (AID 2283454)
Method in brief: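 Differentiated HepaRG cells in serum-free induction medium were exposed in duplicate for 48 h to eight half-log concentrations up to 100 uM in 0.5% DMSO. CYP1A1 mRNA was quantified by TaqMan qRT-PCR, normalized to ACTB, GAPDH and POLR2A.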

[9] = read-out: CFLAR gene, CFLAR (gene 8837); assay: LTEA_HepaRG_CFLAR: Life Technologies and Expression Analysis (LTEA) Assay for CFLAR gene using HepaRG (AID 2283455)
Method in brief: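 Transcript level by qRT-PCR (normalized to ACTB, GAPDH and POLR2A) after 48 h chemical exposure of HepaRG cells, top concentration 100 uM with half-log steps, 0.5% DMSO vehicle, duplicates; fitted bidirectionally against DMSO baseline.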

[10] = read-out: Forkhead box O1 (FOXO1), FOXO1 (gene 2308); assay: LTEA_HepaRG_FOXO1: Life Technologies and Expression Analysis (LTEA) Assay for Forkhead box O1 (FOXO1) using HepaRG (AID 2283456)
Method in brief: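 FOXO1 transcript quantified by qRT-PCR after 48 h chemical exposure (top 100 uM, half-log steps, 0.5% DMSO) of HepaRG cells, housekeeping-normalized (ACTB/GAPDH/POLR2A). Changes fitted in both directions relative to vehicle.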

[11] = read-out: Forkhead box O3 (FOXO3), FOXO3 (gene 2309); assay: LTEA_HepaRG_FOXO3: Life Technologies and Expression Analysis (LTEA) Assay for Forkhead box O3 (FOXO3) using HepaRG (AID 2283459)
Method in brief: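 FOXO3 transcript measured by qRT-PCR (normalized to ACTB, GAPDH, POLR2A) after 48 h exposure of HepaRG cells in serum-free induction medium. Duplicates, eight half-log concentrations up to 100 uM, 0.5% DMSO; gain or loss fitted against DMSO.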

[12] = read-out: ABC Transporter (ABCB1), ABCB1 (gene 5243); assay: LTEA_HepaRG_ABCB1: Life Technologies and Expression Analysis (LTEA) Assay for ABC Transporter (ABCB1) using HepaRG (AID 2283460)
Method in brief: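 ABCB1 transcript level measured by TaqMan qRT-PCR against three housekeeping genes after 48 h chemical exposure of differentiated HepaRG cells. Top concentration 100 uM, half-log steps, eight points, 0.5% DMSO vehicle; bidirectional fit relative to DMSO.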

[13] = read-out: growth arrest and DNA damage 45 (GADD45B), GADD45B (gene 4616); assay: LTEA_HepaRG_GADD45B: Life Technologies and Expression Analysis (LTEA) Assay for growth arrest and DNA damage 45 (GADD45B) using HepaRG (AID 2283461)
Method in brief: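 Differentiated HepaRG cells, plated 48 h then switched to serum-free induction medium, were exposed 48 h in duplicate to eight half-log concentrations from 100 uM in 0.5% DMSO; mRNA quantified by qRT-PCR, normalized to ACTB/GAPDH/POLR2A, bidirectional fit versus DMSO.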

[14] = read-out: ABC Transporter (ABCB11), ABCB11 (gene 8647); assay: LTEA_HepaRG_ABCB11: Life Technologies and Expression Analysis (LTEA) Assay for ABC Transporter (ABCB11) using HepaRG (AID 2283463)
Method in brief: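 ABCB11 transcript levels quantified by TaqMan qRT-PCR against three housekeeping genes after 48 h chemical exposure of HepaRG cultures. Concentrations up to 100 uM in half-log steps, 0.5% DMSO vehicle; both induction and suppression scored.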

[15] = read-out: ABC Transporter (ABCC2), ABCC2 (gene 1244); assay: LTEA_HepaRG_ABCC2: Life Technologies and Expression Analysis (LTEA) Assay for ABC Transporter (ABCC2) using HepaRG (AID 2283464)
Method in brief: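 HepaRG cells were plated 48 h, switched to serum-free induction medium, then exposed in duplicate for 48 h to 8 concentrations (top 100 uM, half-log steps, 0.5% DMSO). ABCC2 mRNA was measured by qRT-PCR normalized to ACTB/GAPDH/POLR2A; bidirectional fitting versus DMSO.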

[16] = read-out: ATP-citrate lyase (ACLY), ACLY (gene 47); assay: LTEA_HepaRG_ACLY: Life Technologies and Expression Analysis (LTEA) Assay for ATP-citrate lyase (ACLY) using HepaRG (AID 2283466)
Method in brief: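 ACLY mRNA quantified by qRT-PCR on Fluidigm arrays against three housekeeping genes, after 48 h chemical treatment of HepaRG cells (top concentration 100 uM, half-log steps, 0.5% DMSO vehicle). Up- or down-regulation fitted relative to DMSO.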

[17] = read-out: Broad substrate specificity ATP-binding cassette transporter ABCG2 (Homo sapiens) (UniProt Q9UNQ0); assay: LTEA_HepaRG_ABCG2: Life Technologies and Expression Analysis (LTEA) Assay for ABC Transporter (ABCG2) using HepaRG (AID 2283465)
Method in brief: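 ABCG2 transcript was quantified by TaqMan qRT-PCR against three housekeeping genes in HepaRG cells. Cells were treated in duplicate for 48 h across an 8-point half-log series up to 100 uM, with 0.5% DMSO vehicle. Gain or loss versus DMSO was fit.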

[18] = read-out: ABC Transporter (ABCC3), ABCC3 (gene 8714); assay: LTEA_HepaRG_ABCC3: Life Technologies and Expression Analysis (LTEA) Assay for ABC Transporter (ABCC3) using HepaRG (AID 2283462)
Method in brief: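 HepaRG cells in serum-free induction medium were exposed for 48 h in duplicate to 8-point half-log concentrations topping at 100 uM in 0.5% DMSO. ABCC3 mRNA was measured by qRT-PCR normalized to ACTB, GAPDH and POLR2A, with bidirectional fitting versus DMSO.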

Chain of Fatty acid synthase (Homo sapiens) (P49327 whole entry, looked up): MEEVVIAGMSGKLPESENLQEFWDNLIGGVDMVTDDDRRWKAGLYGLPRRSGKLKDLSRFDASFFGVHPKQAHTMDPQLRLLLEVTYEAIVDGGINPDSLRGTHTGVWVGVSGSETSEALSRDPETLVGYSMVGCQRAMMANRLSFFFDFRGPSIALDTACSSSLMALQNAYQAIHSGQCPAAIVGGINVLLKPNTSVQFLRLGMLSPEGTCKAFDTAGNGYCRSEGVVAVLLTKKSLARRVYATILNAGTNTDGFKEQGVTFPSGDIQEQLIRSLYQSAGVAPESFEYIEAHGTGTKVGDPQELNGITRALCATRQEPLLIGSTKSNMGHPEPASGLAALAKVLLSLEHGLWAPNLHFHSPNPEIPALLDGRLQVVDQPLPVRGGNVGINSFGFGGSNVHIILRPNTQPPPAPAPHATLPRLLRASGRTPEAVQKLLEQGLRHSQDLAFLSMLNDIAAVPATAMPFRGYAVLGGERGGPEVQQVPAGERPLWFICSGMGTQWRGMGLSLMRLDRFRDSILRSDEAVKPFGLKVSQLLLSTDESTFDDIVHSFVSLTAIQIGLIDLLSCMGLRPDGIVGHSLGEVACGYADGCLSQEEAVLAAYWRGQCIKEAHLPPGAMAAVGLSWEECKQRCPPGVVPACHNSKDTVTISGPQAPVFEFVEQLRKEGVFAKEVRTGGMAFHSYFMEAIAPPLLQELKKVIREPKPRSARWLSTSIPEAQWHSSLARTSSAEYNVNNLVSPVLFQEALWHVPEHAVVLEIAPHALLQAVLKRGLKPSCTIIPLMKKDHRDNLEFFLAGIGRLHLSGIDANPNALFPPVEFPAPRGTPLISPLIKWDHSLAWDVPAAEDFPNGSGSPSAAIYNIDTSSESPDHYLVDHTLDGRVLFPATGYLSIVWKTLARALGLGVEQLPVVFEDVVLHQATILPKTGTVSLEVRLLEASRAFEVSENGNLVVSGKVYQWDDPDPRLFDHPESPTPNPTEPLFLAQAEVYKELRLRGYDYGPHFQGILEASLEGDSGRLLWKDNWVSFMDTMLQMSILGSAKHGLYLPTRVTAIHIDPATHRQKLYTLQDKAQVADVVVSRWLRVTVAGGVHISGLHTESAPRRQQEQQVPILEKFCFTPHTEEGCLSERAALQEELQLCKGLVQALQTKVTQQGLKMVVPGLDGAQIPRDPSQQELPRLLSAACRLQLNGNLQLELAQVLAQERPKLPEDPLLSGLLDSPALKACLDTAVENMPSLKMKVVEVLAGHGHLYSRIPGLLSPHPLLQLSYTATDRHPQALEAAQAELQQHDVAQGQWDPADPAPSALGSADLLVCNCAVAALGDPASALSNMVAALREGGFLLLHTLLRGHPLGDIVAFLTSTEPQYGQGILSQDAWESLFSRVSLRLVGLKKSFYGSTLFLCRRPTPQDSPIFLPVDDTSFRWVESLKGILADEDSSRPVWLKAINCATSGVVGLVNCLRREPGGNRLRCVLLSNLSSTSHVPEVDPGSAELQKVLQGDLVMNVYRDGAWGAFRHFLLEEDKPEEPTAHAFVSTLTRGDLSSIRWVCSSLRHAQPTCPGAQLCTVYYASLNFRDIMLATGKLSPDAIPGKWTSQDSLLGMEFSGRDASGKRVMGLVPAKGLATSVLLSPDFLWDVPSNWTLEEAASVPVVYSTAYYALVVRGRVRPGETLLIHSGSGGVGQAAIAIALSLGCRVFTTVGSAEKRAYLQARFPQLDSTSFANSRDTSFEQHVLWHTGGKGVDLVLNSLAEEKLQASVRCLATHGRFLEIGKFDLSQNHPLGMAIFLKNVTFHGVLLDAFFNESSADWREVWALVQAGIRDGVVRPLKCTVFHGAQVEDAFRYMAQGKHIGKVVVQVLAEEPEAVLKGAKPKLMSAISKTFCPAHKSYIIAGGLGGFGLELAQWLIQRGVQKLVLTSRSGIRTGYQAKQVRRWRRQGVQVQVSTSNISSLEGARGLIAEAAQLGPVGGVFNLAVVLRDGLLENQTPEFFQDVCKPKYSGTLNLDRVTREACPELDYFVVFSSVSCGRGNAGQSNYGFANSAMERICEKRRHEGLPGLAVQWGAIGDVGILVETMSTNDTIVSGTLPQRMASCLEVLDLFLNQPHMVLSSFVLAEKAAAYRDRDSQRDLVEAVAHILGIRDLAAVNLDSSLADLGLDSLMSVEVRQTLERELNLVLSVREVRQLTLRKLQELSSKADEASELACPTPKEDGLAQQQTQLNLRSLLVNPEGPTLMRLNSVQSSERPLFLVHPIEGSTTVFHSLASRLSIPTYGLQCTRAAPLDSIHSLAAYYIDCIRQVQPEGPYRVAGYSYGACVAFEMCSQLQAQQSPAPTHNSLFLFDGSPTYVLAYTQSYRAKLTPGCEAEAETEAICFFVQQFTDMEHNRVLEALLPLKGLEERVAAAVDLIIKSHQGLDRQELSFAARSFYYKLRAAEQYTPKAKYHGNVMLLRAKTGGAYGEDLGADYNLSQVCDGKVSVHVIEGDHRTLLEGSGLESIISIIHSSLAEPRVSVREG
Chain of Broad substrate specificity ATP-binding cassette transporter ABCG2 (Homo sapiens) (Q9UNQ0 whole entry, looked up): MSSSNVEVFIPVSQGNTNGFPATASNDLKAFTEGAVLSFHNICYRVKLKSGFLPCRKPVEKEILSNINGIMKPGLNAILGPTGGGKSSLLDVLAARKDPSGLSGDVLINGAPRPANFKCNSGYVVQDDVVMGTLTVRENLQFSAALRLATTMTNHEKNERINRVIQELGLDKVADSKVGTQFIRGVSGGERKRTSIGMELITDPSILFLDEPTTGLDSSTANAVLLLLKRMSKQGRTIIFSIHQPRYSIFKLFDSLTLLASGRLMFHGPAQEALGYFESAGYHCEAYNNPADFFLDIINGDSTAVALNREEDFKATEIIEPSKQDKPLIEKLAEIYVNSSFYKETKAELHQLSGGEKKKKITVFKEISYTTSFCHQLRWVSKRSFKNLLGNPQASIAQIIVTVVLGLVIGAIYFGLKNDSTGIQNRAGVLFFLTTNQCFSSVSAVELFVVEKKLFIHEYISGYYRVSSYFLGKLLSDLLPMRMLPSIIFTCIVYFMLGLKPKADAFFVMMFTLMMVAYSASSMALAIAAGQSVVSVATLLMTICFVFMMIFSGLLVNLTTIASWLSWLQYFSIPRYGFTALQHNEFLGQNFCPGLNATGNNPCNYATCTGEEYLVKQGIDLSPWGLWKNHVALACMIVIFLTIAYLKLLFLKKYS

CCCCCCCCCCCCCCCC
outcome [1]: inactive
outcome [2]: inactive
outcome [3]: inactive
outcome [4]: inactive
outcome [5]: inactive
outcome [6]: inactive
outcome [7]: inactive
AC50 [8]: 50 µM (active)
outcome [9]: inactive
outcome [10]: inactive
outcome [11]: inactive
outcome [12]: inactive
outcome [13]: inactive
outcome [14]: inactive
outcome [15]: inactive
outcome [16]: inactive

CCNc1cccc(C)c1
outcome [1]: inactive
outcome [2]: inactive
outcome [3]: inactive
outcome [4]: inactive
outcome [5]: inactive
outcome [6]: inactive
outcome [7]: inactive
AC50 [8]: 50 µM (active)
outcome [9]: inactive
outcome [10]: inactive
outcome [11]: inactive
outcome [12]: inactive
outcome [13]: inactive
outcome [14]: inactive
outcome [15]: inactive
outcome [17]: inactive
outcome [16]: inactive

CCCCCCCCCCCCCCCCCC(=O)O
outcome [1]: inactive
outcome [2]: inactive
outcome [3]: inactive
outcome [4]: inactive
outcome [5]: inactive
outcome [6]: inactive
outcome [7]: inactive
AC50 [8]: 50 µM (active)
outcome [9]: inactive
outcome [10]: inactive
outcome [11]: inactive
outcome [12]: inactive
outcome [13]: inactive
outcome [14]: inactive
outcome [15]: inactive
outcome [16]: inactive

Cc1ccc(C)c(O)c1C
outcome [1]: inactive
outcome [2]: inactive
outcome [3]: inactive
outcome [4]: inactive
outcome [5]: inactive
outcome [6]: inactive
outcome [7]: inactive
AC50 [8]: 68 µM (active)
outcome [9]: inactive
outcome [10]: inactive
outcome [11]: inactive
outcome [12]: inactive
outcome [13]: inactive
outcome [18]: inactive
outcome [14]: inactive
outcome [15]: inactive
outcome [17]: inactive
outcome [16]: inactive
